An excerpt weighted towards active compounds, which were near 2.9% of everything screened.
Glyco luc inh: increase of ERlucT glycosylation luciferase signal, primary screen, N-linked glycosylation inhibitor project, D54 ERlucT cells, luminescence, set 2 | D54 ERlucT glycosylation luciferase reporter, 24 h; percent of 100 nM tunicamycin response | reporter increase, % at 12.5 µM | hit rate 0.23% among 360,000;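 active means mean luciferase reporter signal, scaled so untreated is 0 and the glycosylation-blocking control 100, at or above a set limit in every replicate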;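 further: luciferase carries N-glycosylation sites so blocking glycosylation raises the light; 0% = median of neutral control wells and 100% = median of 100 nM tunicamycin wells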
NSD2 inh: NSD2 histone methyltransferase inhibitors, primary screen, biochemical, AlphaScreen, single concentration, set 2. Histone-lysine N-methyltransferase NSD2 (Homo sapiens), O96028. NSD2 peptide methylation, 120 min. inhibition, % at 12.5 µM. hit rate 0.54% among 310,000. AID 743445, 2014; in the data active means inhibition above about 50%
TRPM1 prom inh: inhibitors of MITF-dependent TRPM1 promoter reporter, primary screen, cell-based, SK-MEL-5, single point, luciferase | SK-MEL-5 TRPM1 promoter luciferase, 24 h | inhibition, % at 12.5 µM | hit rate 0.83% among 330,000 | AID 488899, 2010;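 active means mean inhibition across replicates of 60% or more, whatever share of single replicates reaches that level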
PfHsp90 yeast 2: growth inhibition of PfHsp90-expressing yeast, primary screen, antimalarial PfHsp90 inhibitor project, S. cerevisiae, BacTiter-Glo luminescence, single point, set 2; inhibition, % at 9.4 µM; hit rate 0.32% among 310,000; BacTiter-Glo ATP, 48 h; yeast lacking PDR1 and PDR3 efflux regulators; AID 504621, 2011;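 active means every replicate shows inhibition above about 80%, whatever the replicate mean, limit read from the data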;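 further: 0% = DMSO neutral controls and 100% = 20 µM radicicol positive controls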
Wnt act: Wnt/beta-catenin pathway activators, primary screen, cell-based, plate reader, single point; Wnt/beta-catenin reporter cell assay, activator; activation, % at 9.35 µM; hit rate 1.2% among 300,000; in the data active means activation above about 30%, passing the limit was not always enough;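 further: 0% = neutral control wells and 100% = positive control wells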
MITF TRPM1 HTS: activators of MITF-driven TRPM1 promoter reporter, primary screen, cell-based, SK-MEL-5, luciferase, single point | activation, % at 12.5 µM | SK-MEL-5 TRPM1-promoter luciferase, 24 h; % of positive control, neutral wells = 0 | hit rate 0.75% among 300,000 | AID 588334, 2011;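 active means mean activation of at least 80% with every replicate also reaching 80%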;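 further: 0% = neutral control wells and 100% = parthenolide positive control wells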
Active calls of the source: *.

For CC(C)Oc1ccc(C(=O)Nc2ccc(C(F)(F)F)n(C)c2=O)cc1 the results were Glyco luc inh 2.6, NSD2 inh -3.6, TRPM1 prom inh -1.3, PfHsp90 yeast 2 -56.0, Wnt act -3.9 and MITF TRPM1 HTS 1.3.
`CCN(Cc1ccccc1)c1ccc(/C=C(\C#N)c2ccccn2)cc1` gave Glyco luc inh -2.7, NSD2 inh 1.7, TRPM1 prom inh -111.8, PfHsp90 yeast 2 -3.4, Wnt act 96.2* and MITF TRPM1 HTS 121.2*.
`Cc1cc(C)c2nc(NNC(=O)c3ccc(S(=O)(=O)N4CC(C)CC(C)C4)cc3)sc2c1` (stereo unspecified) gave Glyco luc inh -12.0, TRPM1 prom inh 68.8*, PfHsp90 yeast 2 43.4, Wnt act -21.2 and MITF TRPM1 HTS -70.3.
Oc1ccc(-c2csc(Nc3ncccn3)n2)cc1O was read as Glyco luc inh -12.8, NSD2 inh 29.2, TRPM1 prom inh -26.6, PfHsp90 yeast 2 0.4, Wnt act 3.5 and MITF TRPM1 HTS 24.9.
`COc1ccc(OC2CCN(C(=O)Nc3ccc(C)cc3)CC2)cc1` gave Glyco luc inh 0.0, NSD2 inh -3.4, TRPM1 prom inh 4.5, PfHsp90 yeast 2 17.6, Wnt act 2.7 and MITF TRPM1 HTS -3.1.
`Cc1ccc(-c2nc3ccccc3nc2NN)cc1` gave Glyco luc inh -11.9, NSD2 inh -2.0, TRPM1 prom inh -43.3, PfHsp90 yeast 2 -17.9 and Wnt act 43.8*.
`COC(=O)c1ccc(/C=C(\C#N)C(=O)NC(C)c2ccccc2)cc1` (stereo unspecified) gave Glyco luc inh 8.8, NSD2 inh 3.8, TRPM1 prom inh 81.3*, PfHsp90 yeast 2 -14.6, Wnt act -5.4 and MITF TRPM1 HTS -81.2.
Cc1ccccc1-c1cn(-c2ccccc2)c(=S)[nH]1 was read as Glyco luc inh 5.6, NSD2 inh 9.4, TRPM1 prom inh 5.6, PfHsp90 yeast 2 6.1, Wnt act -0.4 and MITF TRPM1 HTS -1.9.
For CCC(=O)Nc1ccc2oc(-c3cccc(C)c3)nc2c1 the results were Glyco luc inh -15.7, NSD2 inh -2.5, TRPM1 prom inh 9.6, PfHsp90 yeast 2 -18.6 and MITF TRPM1 HTS -9.2.
For COc1ccc(-c2nnc3c4ccccc4c(C)nn23)cc1 the results were Glyco luc inh -2.7, NSD2 inh 0.3, TRPM1 prom inh -19.3, Wnt act 47.3* and MITF TRPM1 HTS 17.9.
FC(F)(F)c1cnc(-c2cnc(-c3cccnc3)nc2)c(Cl)c1 was read as Glyco luc inh -1.5, NSD2 inh -0.7, TRPM1 prom inh -102.9, PfHsp90 yeast 2 13.4, Wnt act inconclusive and MITF TRPM1 HTS 105.7*.
`Cc1ccc(O)c(NC(=S)NC(=O)c2ccc(-c3ccc(Cl)cc3)o2)c1` gave Glyco luc inh 1.4, NSD2 inh 1.3, TRPM1 prom inh 4.7, PfHsp90 yeast 2 121.8* and MITF TRPM1 HTS -8.2.
CC(C)(C)OC(=O)NCCCC[C@H](NC(=O)c1nc[nH]c1C(=O)N1CCc2ccccc2C1)C(=O)OC(C)(C)C was read as Glyco luc inh 1.6, TRPM1 prom inh 13.5, Wnt act -6.9 and MITF TRPM1 HTS -12.8.
For O=C(CCCOc1ccc(Cl)cc1)Nc1cccc(C(=O)O)c1 the results were Glyco luc inh 0.1, NSD2 inh 1.9, TRPM1 prom inh 4.9, PfHsp90 yeast 2 -23.8, Wnt act 56.3* and MITF TRPM1 HTS -2.5.
For COc1ccc2nc(NC(=O)c3ccccc3O)sc2c1 the results were Glyco luc inh -11.6, NSD2 inh -3.9, TRPM1 prom inh -92.8, PfHsp90 yeast 2 12.4, Wnt act 37.8* and MITF TRPM1 HTS 88.0*.
For COc1ccc(NC(=O)O/N=C/c2ccccc2Cl)cc1 the results were Glyco luc inh 1.9, NSD2 inh -1.3, TRPM1 prom inh -49.3, PfHsp90 yeast 2 17.4, Wnt act -1.2 and MITF TRPM1 HTS 50.8.
`COc1cc2cnc(-c3ccsc3)cc2cc1OC` gave Glyco luc inh 1.9, TRPM1 prom inh 14.1, PfHsp90 yeast 2 4.1, Wnt act -2.3 and MITF TRPM1 HTS -14.8.
Screening CCOc1cc(C(=O)NC(=S)Nc2nc(C)cc(C)n2)cc(OCC)c1OCC returned Glyco luc inh 3.0, NSD2 inh 0.1, TRPM1 prom inh 1.8, PfHsp90 yeast 2 -9.8, Wnt act -2.0 and MITF TRPM1 HTS -2.8.
O=C(NCCOc1ccccc1)c1ccccc1Cl was read as Glyco luc inh -13.8, NSD2 inh 2.6, TRPM1 prom inh -74.1, PfHsp90 yeast 2 -16.5, Wnt act 34.6* and MITF TRPM1 HTS 71.3.
For O=c1[nH]c(-c2ccncc2)nc2ccccc12 the results were Glyco luc inh 1.9, NSD2 inh 2.8, TRPM1 prom inh 11.2, PfHsp90 yeast 2 -7.1, Wnt act -8.0 and MITF TRPM1 HTS -11.5.
Screening CC(C)NC(=O)OC[C@H]1O[C@H](C#Cc2ccc(C(C)(C)C)cc2)C=C[C@H]1O returned Wnt act 6.4.
Screening OC1CCCC1NCc1ccnc2cc(Cl)ccc12 (stereo unspecified) returned Glyco luc inh -2.3, NSD2 inh -0.5, TRPM1 prom inh -2.2, PfHsp90 yeast 2 16.6, Wnt act -0.9 and MITF TRPM1 HTS 6.6.
`COc1ccc(C(=O)NC(=C(Cl)Cl)S(=O)(=O)c2ccc(C)cc2)cc1` gave Glyco luc inh 27.1*, NSD2 inh 0.3, TRPM1 prom inh -0.1, PfHsp90 yeast 2 -6.5, Wnt act 2.7 and MITF TRPM1 HTS 3.5.
`S=C1NC2(CCCCCC2)NN1c1ccccc1` gave NSD2 inh 0.7 and Wnt act 1.8.
CCN(CC)C(=O)CSc1nnc(-c2ccccc2)c(-c2ccccc2)n1 was read as Glyco luc inh -4.5, NSD2 inh 4.0, TRPM1 prom inh 11.3, PfHsp90 yeast 2 -8.0, Wnt act -7.6 and MITF TRPM1 HTS -12.3.
`COC(CNC(=O)c1ccc2c3c(onc13)-c1ccccc1C2=O)OC` gave Glyco luc inh 1.7, TRPM1 prom inh 80.0*, PfHsp90 yeast 2 -5.5 and Wnt act 70.7*.

Compound activity (PubChem BioAssay)
